In all, about 330,000 compounds went through this assay and about 1,400 (0.42%) were called active. The sample holds actives, similar compounds and a random draw of the others, so the mix is not that of the screen.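 How the source made its calls: active means at least 40% inhibition at 20 µM here, with at most 30% in a related deaminase screen; inactive means the rest.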
biological target: DNA dC->dU-editing enzyme APOBEC-3A (Homo sapiens) (UniProt P31941); experiment: blockers of A3A cytidine deamination on DNA – biochemical, FAM/TAMRA oligo cleavage fluorescence, selectivity assay for APOBEC3G inhibitor project, primary screen (AID 493011); conditions: recombinant A3A, FAM/TAMRA ssDNA deamination fluorescence; at 20 µM; stronger effect = higher value;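 further: plate controls were A3A with DMSO for no effect and wells lacking A3A enzyme for full effect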
Sequence (P31941 whole entry, looked up): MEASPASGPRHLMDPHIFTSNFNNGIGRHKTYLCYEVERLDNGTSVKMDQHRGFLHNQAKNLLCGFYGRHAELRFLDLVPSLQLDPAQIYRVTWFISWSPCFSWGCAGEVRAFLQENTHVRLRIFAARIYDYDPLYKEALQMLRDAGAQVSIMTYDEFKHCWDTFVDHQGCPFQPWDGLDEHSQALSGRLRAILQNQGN

SMILES | inhibition
CCCCNC(=O)N1CCCC(N(C)CCc2ccc(OC)c(OC)c2)C1 (stereo not given) | -3.11% (inactive)
COc1cc(C)c(Cl)cc1S(=O)(=O)n1ccnc1 | -3.09% (inactive)
CCS(=O)(=O)C1=NSC2=NC(=O)/C(=C\c3cc(C)n(-c4cccc(OC)c4)c3C)C(=N)N21 | -3.79% (inactive)
COc1cc(/C=N/NC(=O)Nc2ccccc2)ccc1OCCOc1ccccc1C | -4.86% (inactive)
C/C=C(/C)C(=O)OC1Cc2c(ccc3ccc(=O)oc23)OC1(C)C (stereo not given) | -4.35% (inactive)
O=C(CN1C(=O)NC2(CCOc3ccccc32)C1=O)Nc1cccc([N+](=O)[O-])c1 (stereo not given) | 6.58% (inactive)
O=C(Nc1ccccc1N1CCOCC1)c1ccc(OCc2cscn2)cc1 | 3.65% (inactive)
CCN(CC)S(=O)(=O)c1ccc(N2CCOCC2)c(NC(=O)C(C)Oc2ccc(F)cc2)c1 (stereo not given) | -2.06% (inactive)
CN(C)/C=C1\C=C(c2ccccc2)OC1=O | 0.636% (inactive)
COc1ccc(Cc2nnc(NC(=O)c3ccc(OC)cc3OC)s2)cc1 | 52.7% (active)
CCN1C(=NCc2ccc(OC)cc2)N[C@@H](CCc2ccccc2)[C@H](C(=O)NCc2ccc(OC)cc2)[C@H]1C | 49.6% (active)
COc1ccc(Cc2nnc(NC(=O)c3cc(OC)c(OC)c(OC)c3)s2)cc1OC | 6.64% (inactive)
N#Cc1ccsc1NC(=O)CN1CCN(S(=O)(=O)c2cc(Cl)ccc2Cl)CC1 | 40.6% (active)
CCN(CC)c1ccc(S(=O)(=O)N2CCCCC2)cc1NC(=O)C1=COCCO1 | -3.33% (inactive)
COc1ccc(C(=O)NC2(C(F)(F)F)NC(=O)N(CCCc3ccccc3)C2=O)c(OC)c1OC (stereo not given) | 1.49% (inactive)
COc1ccc(C)cc1NC(=O)CN1c2cccc3cccc(c23)S1(=O)=O | -2.73% (inactive)
Cc1cccc(N2CCN(C(=O)COCc3cc(-c4ccc5c(c4)OCO5)on3)CC2)c1C | -0.313% (inactive)
CCOc1ccc(C(=O)CCN2CCOCC2)cc1 | -4.07% (inactive)
CCCCCCn1c(SCC(=O)c2ccccc2)nc2c1c(=O)[nH]c(=O)n2C | -3.65% (inactive)
COc1ccc2[nH]c(C)c(CCN(Cc3cccs3)C(=S)Nc3ccccc3OC)c2c1 | -5.52% (inactive)
O=C(COC(=O)Cc1ccccc1F)NNC(=O)c1ccc(Cl)cc1 | 2.91% (inactive)
CCc1c(C)nc2ncnn2c1N1CCC(C(=O)NCc2ccc3c(c2)OCO3)CC1 | 2.23% (inactive)
CCCN1C2=C(C(=O)CCC2)C(c2ccc(O)c(Br)c2)C2=C1CCCC2=O | 68.9% (active)
CC(C)c1ccc(/C=C2\NC(=O)NC2=O)cc1 | 82.8% (active)
CC1CN(C2CCN(C(=O)COc3ccccc3)CC2)CC(C)O1 (stereo not given) | -6.23% (inactive)

SMILES | inhibition
COc1ccc(Cl)cc1NC(=O)COC(=O)c1ccc(Br)o1 | -2.56% (inactive)
COc1cccc(NC(=O)CN(C)C(=O)/C=C/c2cc(OC)ccc2OC)c1 | -6.53% (inactive)
CCN(CC)CCOC(=O)c1ccc(NC(=O)CNC(=O)c2ccccc2)cc1 | 49.1% (active)
CCCc1ccc(OCc2ccc(C(=O)N/N=C/c3cccc([N+](=O)[O-])c3)o2)c(OC)c1 | 2.99% (inactive)
COc1ccccc1NC(=O)Nc1nnc(Cc2ccc(F)cc2)s1 | 0.132% (inactive)
CCn1c(SCC(=O)Nc2cccc(F)c2)nnc1-c1cc2cc(Br)ccc2o1 | 49.5% (active)
CCC(=O)N(CCc1ccccc1)Cc1cc2cc(C)ccc2[nH]c1=O | -6.3% (inactive)
CCN1C(=O)N[C@@H](c2ccccc2)C(C(=O)OC)=C1C | 4.12% (inactive)
CCN(CC)c1ccc([N+](=O)[O-])cc1C(=O)O | 3.17% (inactive)
COc1cc(C(=O)NCC2(c3ccccc3)CCCC2)ccc1OC(C)C | 5.08% (inactive)
CCN1C(=O)N[C@@H](CCc2ccccc2)C(C(=O)OC)=C1C | -3.29% (inactive)
COc1ccccc1CNC(=O)CCCN1C(=O)NC2(CCCC2)C1=O | -3.53% (inactive)
CC(C)c1c(O)nc(SCCOc2ccc(Cl)cc2)[nH]c1=O | -2.86% (inactive)
CC(C)(C)C1CCC(C(=O)Nc2cccnc2)CC1 (stereo not given) | -2.44% (inactive)
COCCCNC(NC(=O)c1ccc(OC)cc1)C(Cl)(Cl)Cl (stereo not given) | -2.86% (inactive)
Nc1ccc(C(=O)NCc2ccccc2)cc1 | 5.23% (inactive)
N#Cc1c(NC(=O)c2ccc(N3CCOCC3)c([N+](=O)[O-])c2)sc2c1CCCC2 | 2.01% (inactive)
COc1ccccc1NC(=O)COC(=O)c1ccccc1SCC(=O)N1CCCC1 | 1.2% (inactive)
O=C(Nc1cccc(-c2nc3ccccc3[nH]2)c1)c1ccc(C(=O)Nc2cccc(-c3nc4ccccc4[nH]3)c2)cc1 | 52.5% (active)
CC(C)COP(=O)(c1ccc(N(C)C)cc1)C(Nc1ccccc1)c1cccnc1 (stereo not given) | -0.443% (inactive)
CSc1nnc(-c2ccncc2)n1CCCN1CCCC1=O | 63% (active)
C[N+](C)(C)CCNC(=O)c1cc[n+](Cc2ccccc2)c(/C=N/O)c1 | 77.9% (active)
COCCCn1c(SCC(=O)Nc2ccccc2)nnc1-c1ccncc1 | 0.275% (inactive)
COCCn1c(SCC(=O)N2CCCCCC2)nc2c(c1=O)SCC2 | -5.21% (inactive)
NS(=O)(=O)c1cc(C(=O)OCC(=O)NNC(=O)c2ccccc2)ccc1Cl | 76% (active)

SMILES | inhibition
O=C(O)C(F)(F)C(NCc1ccccc1)c1ccccc1 (stereo not given) | -9.23% (inactive)
COc1ccc(C2c3ccc(O)cc3Oc3ncn(CCCO)c(=N)c32)cc1OC (stereo not given) | 1.57% (inactive)
Cc1cc(=O)[nH]c(SCc2cc(Cl)ccc2OC(F)F)n1 | -4.15% (inactive)
O=C1c2cccc3cccc(c23)C(=O)N1CCCCCc1n[nH]c(=S)o1 | -1.78% (inactive)
Cc1cccc(OCC(=O)NCCNC(=O)c2cccnc2)c1 | -1.26% (inactive)
CCC(C)c1ccc(NC(=S)N2CCCC2)cc1 (stereo not given) | -3.82% (inactive)
CN(C)S(=O)(=O)c1ccc(N2CCCC2)c(C(=O)Nc2cccc(F)c2)c1 | -1.6% (inactive)
COCCCn1c(SCC(=O)NC2CCCC2)nnc1-c1ccccc1 | 0.169% (inactive)
Cc1ccc(C(=O)N/N=C\c2cc(Br)c(Br)o2)cn1 | 44.2% (active)
C[N+]1(CCNC(=O)/C=N/O)CCCCC1 | 54.1% (active)
COc1cccc(N2CCN(c3ccc4nnc(CCC(=O)N5CCN(C)CC5)n4n3)CC2)c1 | -4.98% (inactive)
CCN1C(=S)N[C@@H](CCc2ccccc2)[C@H](C(=O)OC)[C@H]1C | -3.49% (inactive)
CC(C)c1ccc(NC(=O)C2CCCN(S(=O)(=O)c3cccnc3)C2)cc1 (stereo not given) | 3.03% (inactive)
Cc1snc(SCc2c(F)cccc2Cl)c1C#N | 44.2% (active)
CCCCCCCC[n+]1cccc(C(=O)N2c3c(nc(N)[nH]c3=O)NC(C)C2C)c1 (stereo not given) | 66.2% (active)
CCn1c(SCC(=O)Nc2ccc3c(c2)OCCO3)nnc1-c1ccncc1 | -2.5% (inactive)
Cc1nnc(N/N=C/c2ccccn2)[nH]c1=O | 42.1% (active)
CCc1ccc(OCC(O)CN2CCN(CCO)CC2)cc1 (stereo not given) | -7.28% (inactive)
O=C(COC(=O)c1ncc(Cl)c(Cl)c1Cl)NNC(=O)c1ccccc1 | 2.14% (inactive)
Cn1nnnc1NCc1ccc(Cl)c(Cl)c1 | 1.46% (inactive)
CCC(=O)c1ccc(OCC(O)CN2CC(C)OC(C)C2)cc1 (stereo not given) | 0.408% (inactive)
CC(=O)c1sc2nc(SCC(=O)N3CCCCC3)[nH]c(=O)c2c1C | 2.37% (inactive)
O=C(COC(=O)c1ccccc1O)NCc1ccco1 | 32.8% (inactive)
Cc1cc2c(=O)n(CC(=O)NCC(=O)Nc3ccc(C(C)C)cc3)cnc2s1 | -11.2% (inactive)
COc1ccc(-c2ocnc2C(=O)Nc2ccc3c(c2)CCC3)cc1 | -0.367% (inactive)
